dFosB act: activators of mouse delta FosB homodimer | activation, % at 25 µM | AID 493131 | purified delta FosB, TAMRA-CDK5 oligo fluorescence polarization; percent of positive-control signal above neutral wells | 0.99% of 340,000 active | P13346;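 active = mean activation above about 17%, with every replicate also reaching it, limit read from the data, passing the limit was not always enough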
DENV2 CPE rescue: protects cells from dengue virus 2 cytopathic effect. CPE inhibition, % at 9.99 µM. 1.7% of 350,000 active. AID 651640. DENV2-infected cells, cytopathic effect rescue, plate reader; in the data active = CPE inhibition above about 20%, passing the limit was not always enough; tested in BHK-21 cells;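 note: 0% = median of neutral control wells and 100% = median of positive control wells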
RAD54 branch: blocks human RAD54 Holliday junction branch migration. Q92698. FAM/BHQ fluorescence. inhibition, % at 10.4 µM. 0.14% of 360,000 active;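 active = mean normalized replicate activity at least 40 and at least half of replicates scoring 40 or more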;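 note: 0% = median of neutral control wells and 100% = median of positive control wells; inhibitors cause a drop in the FAM fluorescence signal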
AF4-AF9 inh: MLL-AF4/AF9 protein interaction inhibition | inhibition, % at 10 µM | 0.47% of 350,000 active | AlphaScreen, biotin-AF4 peptide binding to FLAG-AF9;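 active = every replicate reaching a set inhibition limit, whatever the replicate mean, cut at about 25% in these data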;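 note: 0% = plate neutral control median and 100% = total signal loss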
RAD52 inh: blocks human RAD52 DNA annealing; P43351; recombinant RAD52 DNA annealing, FRET fluorescence; inhibition, % at 18.7 µM; 0.46% of 360,000 active; AID 651710;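 active = every replicate showing at least 50% inhibition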
Target sequence (P43351 whole entry, looked up): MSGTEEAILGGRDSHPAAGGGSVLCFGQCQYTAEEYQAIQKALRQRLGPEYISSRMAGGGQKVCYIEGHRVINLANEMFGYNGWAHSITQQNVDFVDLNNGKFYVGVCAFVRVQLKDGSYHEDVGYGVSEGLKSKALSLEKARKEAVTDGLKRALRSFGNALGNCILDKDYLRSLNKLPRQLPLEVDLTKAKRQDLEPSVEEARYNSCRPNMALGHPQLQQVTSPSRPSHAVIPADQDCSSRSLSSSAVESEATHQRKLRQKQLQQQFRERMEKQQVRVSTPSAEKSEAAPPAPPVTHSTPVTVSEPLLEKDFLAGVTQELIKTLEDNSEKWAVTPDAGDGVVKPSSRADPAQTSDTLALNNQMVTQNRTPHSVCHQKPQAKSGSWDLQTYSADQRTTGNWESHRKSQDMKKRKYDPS
GSIS activator: GLuc luminescence reporter in INS-1E cells, primary screen for activators of glucose-dependent secretion of insulin; 0.61% of 370,000 active; INS-1E GLuc reporter insulin secretion, 2-3 h; activation, % at 16.6 µM;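 active = lowest replicate activation of at least 40%, so every replicate reaches that level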;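 note: 0% = median of neutral control wells and 100% = median of IBMX positive control wells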
* = called active by the depositor; ? = inconclusive; nt = no result shown; ! = a repeat was not active. Rows were chosen to be rich in hits. Some 3.1% of all compounds tested hit in one or more screens of this group.

SMILES | dFosB act | DENV2 CPE rescue | RAD54 branch | AF4-AF9 inh | RAD52 inh | GSIS activator
O=C(Nc1ccc2c(c1)OCO2)N1C[C@@H]2N[C@H](C1)C2c1ccc(-c2ccccc2)cc1 (stereo partly drawn) | nt | 1.6 | nt | 30.6* | 68.2* | 0.1
CCN(CC(=O)Nc1ccc(NC(C)=O)cc1)C(=O)Cc1c(Cl)cccc1Cl | -11.8 | 54.8* | 5.9 | -0.8 | -5.8 | 13.2
Cc1cccc(N2CCN(C(=S)Nc3ccc4nc(N5CCN(C)CC5)cc(C)c4c3)CC2C)c1 (stereo not drawn) | -5.9 | 8.8 | nt | -0.1 | 31.1 | -40.8
COc1ccc(OC)c(Nc2cc(C)nc3ccc(C)cc23)c1 | 0.8 | -3.6 | 19.9 | 4.8 | 0.8 | 37.4
NCC[C@@H]1CC[C@@H](NC(=O)C2CCCCC2)[C@H](CO)O1 | nt | 3.3 | 2.1 | 1.4 | -0.8 | 14.1
O=C(C1CCCC1)N1C[C@@H]2N[C@H](C1)C2c1ccc(-c2cccc(F)c2)cc1 (stereo partly drawn) | nt | 47.3*! | nt | 3.9 | 7.7 | 19.6
CCn1c2ccc(C)cc2c2nnc(SCCN3CCOCC3)nc21 | -28.3 | 1.5 | nt | 0.6 | -16.1 | -5.5
Cc1noc(C)c1NC(=O)N(C)C[C@@H]1OCCCC[C@H](C)Oc2ccc(NS(=O)(=O)c3ccccc3)cc2C(=O)N([C@@H](C)CO)C[C@@H]1C | nt | 1.5 | 2.1 | -5.3 | 11.3 | -1.0
COC(=O)C[C@H]1CC[C@H]2[C@H](COc3ccc(NC(=O)c4cccc(Cl)c4)cc3C(=O)N2C)O1 | nt | ? | 0.9 | 2.2 | -0.1 | -10.8
COc1ccccc1N(CC(=O)NCC1CCCO1)C(=O)CNS(=O)(=O)c1ccc(C)cc1 (stereo not drawn) | 3.8 | nt | -6.0 | nt | nt | 12.1
CN(C)CC(=O)N1[C@H](CO)[C@@H](c2ccccc2)C12CN(C(=O)C1CCCC1)C2 | nt | 51.2* | nt | -2.3 | -6.4 | 5.8
CCCNC(=O)N1CC(=O)N2[C@H](C1)[C@H](c1ccc(-c3ccc(C)cc3)cc1)[C@@H]2CO | nt | 0.6 | nt | 4.8 | -10.3 | -4.0
Cc1ccc(C(=O)Cn2c3[n+](c4ccccc42)CC(O)CS3)cc1 (stereo not drawn) | -16.9 | 0.2 | 4.6 | -5.8 | -2.3 | 1.5
CN(C)c1ccc(/C=N/NC(=O)c2ccccc2)cc1 | -2.0 | -1.0 | -11.8 | 1.2 | -0.4 | -1.6
CCn1c(SCc2cccc(F)c2)nnc1-c1cccnc1 | -4.3 | -0.7 | nt | -1.7 | -1.0 | 5.1
C[C@H]1CN([C@@H](C)CO)C(=O)c2cc(-c3ccncc3)cnc2O[C@H]1CN(C)C(=O)c1ccc(F)cc1 | nt | ? | 2.5 | -3.4 | 11.6 | 14.3
COc1ccc(-c2ccc(C#N)c(SCC(=O)NCc3ccco3)n2)cc1OC | 7.8 | -3.0 | 1.7 | -3.8 | -17.9 | 50.6*
Cn1cnc(S(=O)(=O)N2CCCCN3[C@H](CO)[C@@H](c4ccc(C#CC5CCCC5)cc4)[C@@H]3C2)c1 | nt | 5.3 | -4.3 | -1.2 | -3.5 | 11.5
COc1cccc(S(=O)(=O)Nc2ccc3c(c2)C(=O)N(C)C[C@@H](OC)[C@@H](C)CN[C@H](C)CO3)c1 | nt | 22.4* | -1.7 | -1.5 | -13.5 | 14.4
COc1cccc(-c2ccc([C@@H]3[C@H](CO)N4CCCCN(C(=O)c5ccc(F)cc5)C[C@@H]34)cc2)c1 | nt | 41.1* | -1.4 | -2.7 | -1.8 | -22.9
CC1(C)CC(=O)N(CC(=O)O)c2ccccc2S1(=O)=O | -9.2 | 33.8* | -8.6 | -6.4 | -1.6 | 4.3
COc1ccccc1NC(=O)N(C)C[C@@H]1Oc2cc(Br)ccc2S(=O)(=O)N([C@@H](C)CO)C[C@H]1C | nt | -1.2 | 0.2 | 1.1 | 3.0 | -13.7
O=C/C=C/c1ccc2c(c1)OCO2 | nt | -3.9 | nt | -2.9 | 3.3 | nt
COc1ccc(CCNC(=O)Cc2ccc3c(c2)OCO3)cc1OC | 0.7 | nt | -7.7 | nt | nt | 102.4*
O=C(COc1ccccc1-c1ccccc1)NCc1ccco1 | -5.9 | -1.8 | nt | 5.4 | -15.1 | -0.3
CN(C)C(=O)[C@H]1[C@H](CO)[C@H]2Cn3c(ccc(C4=CCCCC4)c3=O)[C@@H]1N2Cc1ccncc1 | nt | 35.7* | 1.4 | 0.1 | -7.6 | -3.7
CC(C)c1ccccc1OCCCCN1CCCCC1 | -3.6 | 29.9* | 6.1 | nt | -4.0 | -0.9
C=CCN(Cc1ccc(OC)c(OC)c1)C(=O)N1CCOCC1 | 1.0 | 0.4 | -21.7 | -0.3 | -5.7 | 53.1*
CCc1ccc(C2NC(=S)NC3=C2C(=O)N(c2ccccc2OC)C(c2ccc(CC)cc2)N3)cc1 (stereo not drawn) | 100.5* | nt | 0.5 | nt | nt | 127.1*
COc1ccc2c3c(n(C)c2c1)[C@@H](CO)N(Cc1ccccc1)CC31CN(C)C1 | nt | -1.4 | nt | 2.6 | 19.5 | 9.5

Screening results (PubChem BioAssay)
